Assay results from PubChem BioAssay (NCI).
This is part of a sample that, as a whole, favours compounds with a hit. Of some 79,000 tested, about 15% had one in any assay. The source made the active and inactive calls. Rule as the data show it: active = growth inhibition above about 70%; inactive = the rest.

Experiments:
[1] = NCI Yeast Anticancer Drug Screen. Data for the mec2-1 strain (AID 157); conditions: S. cerevisiae mec2-1 strain, hits give high values
Outline: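 Readout is yeast growth inhibition, normalised to vehicle-treated controls, in the mec2-1 strain exposed to compound.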

[2] = NCI Yeast Anticancer Drug Screen. Data for the rad14 strain (AID 159);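 also: 0% = growth of vehicle-treated control cultures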; conditions: S. cerevisiae rad14 strain growth inhibition, hits give high values
Outline: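 Vehicle-treated cultures served as the baseline for growth inhibition of a DNA repair-mutant yeast strain exposed to each compound.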

[3] = NCI Yeast Anticancer Drug Screen. Data for the sgs1 mgt1 strain (AID 161);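 also: 0% = growth of cultures given vehicle only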; conditions: S. cerevisiae sgs1 mgt1 strain, hits give high values
Outline: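 Percent growth inhibition was derived by comparing compound-exposed mutant yeast with vehicle-exposed cultures. The strain carries alterations in DNA damage repair.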

[4] = NCI Yeast Anticancer Drug Screen. Data for the CLN2oe strain (AID 163);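 also: 0% = growth of vehicle-only control cultures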; conditions: S. cerevisiae CLN2oe strain, hits give high values
Outline: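 Values reflect how much compound exposure reduced yeast growth, referenced to vehicle-exposed cells. Assay organism is a strain with a defined genetic change affecting cell-cycle control.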

[5] = NCI Yeast Anticancer Drug Screen. Data for the cln2 rad14 strain (AID 165);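 also: 0% = growth equal to vehicle treated cultures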; conditions: S. cerevisiae cln2 rad14 strain, hits give high values
Outline: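 Relative to vehicle controls, growth inhibition of compound-treated cln2 rad14 yeast was recorded.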

[6] = NCI Yeast Anticancer Drug Screen. Data for the wt2 strain (AID 169);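 also: 0% = growth of vehicle-treated yeast cultures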; conditions: S. cerevisiae wt2 strain growth inhibition, hits give high values
Outline: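 Values express reduction in yeast growth under compound treatment, referenced to vehicle-treated cells.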

[7] = NCI Yeast Anticancer Drug Screen. Data for the mlh1 strain (AID 171);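 also: 0% = growth of vehicle-treated control cultures of the same strain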; conditions: S. cerevisiae mlh1 strain growth inhibition, hits give high values
Outline: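 Steps: expose the defined-mutant yeast strain to compound; expose a parallel culture to vehicle; measure growth; express compound effect as inhibition relative to the vehicle culture.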

[8] = NCI Yeast Anticancer Drug Screen. Data for the sgs1 strain (AID 173);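 also: 0% = growth of vehicle-only control cultures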; conditions: S. cerevisiae sgs1 mutant, hits give high values
Outline: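 Treat defined-mutant yeast with compound; measure growth; calculate inhibition relative to vehicle-treated cells.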

[9] = NCI Yeast Anticancer Drug Screen. Data for the mlh1 rad18 strain (AID 175); conditions: S. cerevisiae mlh1 rad18 strain growth inhibition, hits give high values
Outline: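 Test agents were incubated with a yeast strain of defined genotype (DNA damage repair defect). Inhibition of growth was derived by comparison with vehicle-exposed cultures.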

[10] = NCI Yeast Anticancer Drug Screen. Data for the rad18 strain (AID 177); conditions: S. cerevisiae rad18 mutant growth inhibition, hits give high values
Outline: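 A genetically defined yeast mutant impaired in DNA damage repair was treated with test compounds, then its growth was measured against cultures receiving vehicle alone.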

[11] = NCI Yeast Anticancer Drug Screen. Data for the rad52 strain (AID 147);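 also: 0% = growth of vehicle-treated control cultures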; conditions: S. cerevisiae rad52 mutant growth inhibition, hits give high values
Outline: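 Screen used a yeast mutant impaired in DNA repair. After compound exposure, growth was measured. Values reflect inhibition compared with vehicle-treated cells.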

[12] = NCI Yeast Anticancer Drug Screen. Data for the wt1 strain (AID 149);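 also: 0% = growth of vehicle-treated wt1 cultures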; conditions: S. cerevisiae wt1 strain (SPY 50644) growth inhibition, hits give high values
Outline: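 Vehicle-normalised growth inhibition; strain wt1; compound exposure.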

[13] = NCI Yeast Anticancer Drug Screen. Data for the rad50EPP+ strain (AID 151);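 also: 0% = growth of vehicle-treated control cultures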; conditions: S. cerevisiae rad50 mutant strain, hits give high values
Outline: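 Exposing the rad50EPP+ strain to each compound, growth was compared with vehicle-only cultures to give inhibition.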

[14] = NCI Yeast Anticancer Drug Screen. Data for the mgt1 strain (AID 153); conditions: S. cerevisiae mgt1 mutant growth inhibition, hits give high values
Outline: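 Genetically defined yeast (mgt1) treated with compound; inhibition of growth expressed against vehicle-treated controls.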

[15] = NCI Yeast Anticancer Drug Screen. Data for the rad50 strain (AID 155);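 also: 0% = growth of vehicle-only cultures of the same strain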; conditions: S. cerevisiae rad50 strain growth inhibition, hits give high values
Outline: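 A DNA repair-deficient yeast mutant serves as the test organism; compound-induced growth inhibition is calculated against vehicle-treated cells.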

[16] = NCI Yeast Anticancer Drug Screen. Data for the bub3 strain (AID 167); conditions: S. cerevisiae bub3 mutant strain, hits give high values
Outline: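 Inhibition values come from growth of compound-treated mutant yeast normalised to vehicle-treated controls.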

[17] = at 5.0 µM (retest, dose inferred, filed as 0.5)
[18] = at 50.0 µM (retest, dose inferred, filed as 5.0)

Measured: growth inhibition

Nc1nnc(N)n1-n1c(N)nnc1N
active: [3]; [18] 89% | [9]; [18] 96%
inactive: [1]; [17] -22% | [1]; at 11.0 µM 4% | [1]; at 33.0 µM 4% | [1]; [18] 36% | [1]; at 50.0 µM 11.8% | [1]; at 100.0 µM 2% | [2]; at 1.2 µM -3% | [2]; at 3.7 µM -3% | [2]; at 11.0 µM -4% | [2]; at 33.0 µM -6% | [2]; at 100.0 µM 0% | [3]; [17] 2% | [3]; at 50.0 µM 27.9% | [4]; at 1.2 µM -3% | [4]; at 3.7 µM -14% | [4]; at 11.0 µM -8% | [4]; at 33.0 µM -6% | [4]; at 100.0 µM -4% | [5]; [17] -2% | [5]; [18] 31% | [5]; at 50.0 µM -13.2% | [6]; at 1.2 µM -1% | [6]; at 3.7 µM -1% | [6]; at 11.0 µM -5% | [6]; at 33.0 µM -2% | [6]; at 100.0 µM 1% | [7]; at 1.2 µM 0% | [7]; at 3.7 µM 0% | [7]; at 11.0 µM 0% | [7]; at 33.0 µM -1% | [7]; at 100.0 µM 2% | [8]; at 1.2 µM 0% | [8]; at 3.7 µM -1% | [8]; at 11.0 µM -1% | [8]; at 33.0 µM -1% | [8]; at 100.0 µM 4% | [9]; [17] 49% | [9]; at 50.0 µM 19.1% | [10]; at 1.2 µM 0% | [10]; at 3.7 µM -4% | [10]; at 11.0 µM -5% | [10]; at 33.0 µM -4% | [10]; at 100.0 µM 9%

CCC1(O)C(=O)OCc2c1cc1n(c2=O)Cc2cc3cc(Cl)ccc3nc2-1 (stereo not drawn)
active: [11]; at 1.2 µM 94% | [11]; at 3.7 µM 95% | [11]; at 11.0 µM 95% | [11]; at 33.0 µM 95% | [11]; at 100.0 µM 92% | [13]; at 1.2 µM 92% | [13]; at 3.7 µM 93% | [13]; at 11.0 µM 94% | [13]; at 33.0 µM 92% | [13]; at 100.0 µM 88% | [15]; at 1.2 µM 96% | [15]; at 3.7 µM 94% | [15]; [17] 97% | [15]; at 11.0 µM 95% | [15]; at 33.0 µM 93% | [15]; [18] 92% | [15]; at 50.0 µM 93.7% | [15]; at 100.0 µM 78% | [1]; at 3.7 µM 88% | [1]; [17] 87% | [1]; at 11.0 µM 93% | [1]; at 33.0 µM 92% | [1]; [18] 88% | [1]; at 50.0 µM 92.7% | [1]; at 100.0 µM 89% | [3]; [18] 84% | [7]; at 100.0 µM 74% | [8]; at 33.0 µM 83% | [8]; at 100.0 µM 80% | [10]; at 100.0 µM 71%
inactive: [12]; at 1.2 µM 3% | [12]; at 3.7 µM 0% | [12]; at 11.0 µM 16% | [12]; at 33.0 µM 43% | [12]; at 100.0 µM 65% | [14]; at 1.2 µM 13% | [14]; at 3.7 µM 19% | [14]; at 11.0 µM 30% | [14]; at 33.0 µM 57% | [14]; at 100.0 µM 67% | [1]; at 1.2 µM 60% | [2]; at 1.2 µM 12% | [2]; at 3.7 µM 19% | [2]; at 11.0 µM 35% | [2]; at 33.0 µM 59% | [2]; at 100.0 µM 69% | [3]; [17] 62% | [3]; at 50.0 µM 40.2% | [5]; [17] 24% | [5]; [18] 48% | [5]; at 50.0 µM 45.9% | [16]; at 1.2 µM -6% | [16]; at 3.7 µM 6% | [16]; [17] -2% | [16]; at 11.0 µM 24% | [16]; at 33.0 µM 44% | [16]; [18] 31% | [16]; at 50.0 µM -5.7% | [16]; at 100.0 µM 62% | [6]; at 1.2 µM 4% | [6]; at 3.7 µM 19% | [6]; at 11.0 µM 20% | [6]; at 33.0 µM 31% | [6]; at 100.0 µM 47% | [7]; at 1.2 µM 3% | [7]; at 3.7 µM 8% | [7]; at 11.0 µM 36% | [7]; at 33.0 µM 65% | [8]; at 1.2 µM 31% | [8]; at 3.7 µM 46% | [8]; at 11.0 µM 69% | [9]; [17] 45% | [9]; [18] 60% | [9]; at 50.0 µM 52.5% | [10]; at 1.2 µM 14% | [10]; at 3.7 µM 14% | [10]; at 11.0 µM 34% | [10]; at 33.0 µM 64%
